Compound activity: PubChem BioAssay, several laboratories
Only some compounds are listed: those with a hit (about 0.74% of all), similar ones and a draw of the others.
FadD28 FP inh: blocks FadD28 binding to the bisubstrate probe; inhibition, % at 12.5 µM; actives 0.22% (n = 360,000); AID 588549; fluorescence polarization; in the data active means inhibition above about 8.5%, passing the limit was not always enough
UGM FP inh: blocks M. tuberculosis UGM enzyme. P9WIQ1. purified UGM, fluorescence polarization probe displacement. inhibition, % at 10 µM. actives 0.06% (n = 320,000). AID 504406; in the data active means inhibition above about 10%, passing the limit was not always enough
Mtb bLac sens: beta-lactam sensitization of Mtb H37Rv; inhibition, % at 25 µM; M. tuberculosis H37Rv growth with meropenem, percent inhibition; actives 0.27% (n = 330,000);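 further: growth measured after seven days incubation then overnight dye step; 0% = bacteria only wells and 100% = bacteria with antibiotic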
Vc quorum ag-1: quorum light induction in luxS cqsA deficient V. cholerae; V. cholerae BH1578 lux reporter, luminescence, 6 h; activation, % at 18.7 µM; actives 0.16% (n = 350,000); in the data active means activation mostly above about 9.7%, no sharp cut-off
Rv3671c inh: inhibitors of M. tuberculosis serine protease Rv3671c. actives 0.048% (n = 320,000). P9WHR9. inhibition, % at 5.96 µM; in the data active means inhibition above about 38%;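 further: extracellular domain of Rv3671c used as enzyme; 0% = enzyme with DMSO and 100% = no enzyme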
Target sequence (P9WHR9 whole entry, looked up, the tested form may be a part): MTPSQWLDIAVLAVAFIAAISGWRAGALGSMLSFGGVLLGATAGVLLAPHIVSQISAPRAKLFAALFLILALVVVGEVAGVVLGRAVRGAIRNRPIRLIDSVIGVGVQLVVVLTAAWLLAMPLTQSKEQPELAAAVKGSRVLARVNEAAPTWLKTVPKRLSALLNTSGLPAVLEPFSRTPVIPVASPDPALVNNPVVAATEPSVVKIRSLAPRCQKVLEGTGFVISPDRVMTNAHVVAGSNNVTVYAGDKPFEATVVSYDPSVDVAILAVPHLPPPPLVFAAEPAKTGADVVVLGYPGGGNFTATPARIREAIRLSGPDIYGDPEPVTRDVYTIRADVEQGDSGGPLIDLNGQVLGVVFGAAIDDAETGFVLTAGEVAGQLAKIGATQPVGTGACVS
MazF activator: activators of E. coli MazEF toxin-antitoxin RNase. P0AE70. FAM/BHQ RNA-DNA oligo cleavage fluorescence, 5 h. activation, % at 20 µM. actives 0.32% (n = 350,000); in the data active means activation above about 50%
Target sequence (P0AE70 whole entry, looked up): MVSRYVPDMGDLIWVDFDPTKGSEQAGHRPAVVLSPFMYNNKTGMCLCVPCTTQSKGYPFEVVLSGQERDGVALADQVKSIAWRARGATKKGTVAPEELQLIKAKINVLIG
Vc quorum ag-2: quorum light induction in BH1578 reporter strain | shares compounds with Vc quorum ag-1 | V. cholerae BH1578 lux reporter, luminescence, 6 h | activation, % at 50 µM | 620 tested, under 10 active | AID 602243
HeLa 24h tox: kills HeLa cells within 24 hours | shares compounds with Vc quorum ag-1 | HeLa viability, CellTiter-Glo ATP luminescence | activity change, negative = cytotoxicity, % at 35 µM | 25 tested, under 10 active | AID 624140;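 active means signal drop with fitted half-maximal concentration at or below twice the highest valid dose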
The depositor's hits bear a star; i = inactive; . = no result given; + = active, no number. Unless noted, how the calls were made is not given here.

SMILES | FadD28 FP inh | UGM FP inh | Mtb bLac sens | Vc quorum ag-1 | Rv3671c inh | MazF activator | Vc quorum ag-2 | others
COc1ccc(OC)c(NC(=O)COC(=O)c2cc3c(s2)CCC3)c1 | 1.1 | -2.4 | 69.1 | 21.9 | -11.3 | 2.4 | 2.1
CCOc1ccccc1N(CC(=O)Nc1ccc2c(c1)OCCO2)S(C)(=O)=O | 0.3 | -0.8 | 4.9 | 21.3 | 1.1 | 7.4 | -0.1
Cc1nn2cnnc2c(C)c1Cc1c(F)cccc1Cl | -0.3 | 2.9 | -0.4 | 165.0* | -2.4 | 3.9 | 10.4
COc1ccccc1NC(=O)COC(=O)c1cc2c(s1)CCC2 | -3.3 | . | . | . | . | 2.0 | i | HeLa 24h tox=4.5
O=S1(=O)CC(N2CCN(CCO)CC2)CN1Cc1cn(Cc2ccccc2C(F)(F)F)nn1 (stereo not given) | -2.2 | . | . | . | . | . | .
O=C(c1cc2cc(Br)ccc2s1)N1CCOCC1 | 0.3 | -1.5 | 1.1 | 1.5 | 2.4 | 5.8 | .
COc1ccc(NC(=O)Cc2c[nH]c3ccccc23)cc1S(=O)(=O)N1CCOCC1 | 6.1 | 2.9 | 0.9 | -0.5 | 3.1 | 4.9 | .
CN(Cc1nc2ccccc2n1C)C(=O)c1ccco1 | -3.4 | 1.1 | -3.3 | 12.5 | 3.2 | 2.7 | 0.1
Cc1ccc(S(=O)(=O)N(C)c2nonc2C)cc1 | -3.5 | -0.8 | -12.6 | 12.5 | 8.0 | 9.2 | -0.1
Cc1ccc(S(=O)(=O)N(C)c2nc3ccccc3[nH]c2=S)cc1 | -0.7 | -0.6 | -13.0 | i | -4.3 | -9.9 | .
Cc1ccc(S(=O)(=O)N/N=C2/CCCCC2C2CCCCC2)cc1[N+](=O)[O-] (stereo not given) | -1.7 | -2.7 | -4.6 | -0.4 | 4.5 | 0.8 | .
CCN1CCCC1CNC(=O)c1cc(S(=O)(=O)N(C)C)ccc1Cl (stereo not given) | -5.0 | -2.0 | -1.4 | i | 6.6 | -0.3 | .
Cc1ccc(C(=O)OCC(=O)NC2CCCC2)cc1C | -2.7 | -1.4 | 0.8 | + | 0.9 | -7.0 | i
COc1ccc(NC(=O)CN(C)C(=O)c2cccc(S(=O)(=O)N3CCN(C)CC3)c2)cc1 | -3.4 | -0.4 | -8.8 | 9.3 | -0.4 | 0.7 | 0.1
Cc1ccc(CC(=O)NC2CCCC2)cc1 | . | . | . | . | . | . | . | HeLa 24h tox=-4.6
CC12CN3CC(C)(CN(C1)C3c1cccnc1)C2=O (stereo not given) | 1.3 | -0.8 | -8.9 | 2.9 | 3.3 | 8.7 | .
COc1ccc(NC(=O)CN(C)C(=O)c2cccc(S(=O)(=O)N3CCN(Cc4ccccc4)CC3)c2)cc1 | -1.0 | 2.7 | -8.7 | i | 1.6 | -3.3 | .
O=C(CCNC(=O)c1ccc([N+](=O)[O-])cc1)Nc1cccc(S(=O)(=O)N2CCCCCC2)c1 | 1.9 | -0.4 | -4.0 | -0.4 | -7.8 | -9.8 | .
CCOC(=O)c1c(NC(=O)COC(=O)Cc2c[nH]c3ccccc23)sc(C(=O)N(C)C)c1C | -1.3 | 2.8 | -0.3 | 12.5 | -14.1 | -0.9 | 0.1
C#CCSc1nc(-c2ccccc2)cc(C(F)(F)F)c1C#N | -5.8 | 3.4 | 1.3 | -0.1 | -6.1 | -37.3 | .
Cc1cc(NC(=O)c2ccc3sc([C@@H]4O[C@H](CO)[C@H](O)[C@H](O)[C@H]4O)nc3c2)no1 | -2.4 | . | . | -0.9 | . | . | .
O=C(Cc1ccc2c(c1)CCCC2)Nc1ccccc1Br | -3.3 | -1.0 | 4.2 | 427.2* | -12.6 | -10.2 | 27.5
CCc1nc2c(OCc3ccc(C#N)cc3)cccn2c1N(C)C(=O)C(C)C | -3.3 | . | . | i | . | . | .
COc1cccc(OCc2nnc(SCc3cc(=O)[nH]c4ccccc34)o2)c1 | -3.8 | 3.0 | -8.5 | 0.1 | -17.0 | 3.4 | .
COc1ccc2nc(N3C(=O)C(O)=C(C(=O)c4ccco4)C3c3ccc(C)o3)sc2c1 (stereo not given) | -2.8 | . | . | i | . | 8.2 | .
SMILES | FadD28 FP inh | UGM FP inh | Mtb bLac sens | Vc quorum ag-1 | Rv3671c inh | MazF activator | Vc quorum ag-2 | others
C=C1C(=O)c2sccc2C(c2ccc(OC)c(OC)c2)C1COC(C)=O (stereo not given) | -3.4 | . | . | -0.8 | . | -33.5 | .
Cc1ccc(N2C(=O)NC(=O)/C(=C\c3cccn3C(C)(C)C)C2=O)cc1 | 0.0 | 0.1 | 7.5 | -0.2 | 2.5 | -29.1 | .
CN1CCN(c2nc3c(c(=O)[nH]c(=O)n3C)n2CCCSc2ncccn2)CC1 | -2.0 | 0.0 | 10.2 | i | -2.4 | 0.8 | .
Cc1occc1-c1nnc(SCC(=O)NCc2cccs2)n1-c1ccc(F)cc1 | -3.6 | -1.8 | 9.0 | 14.3 | -4.7 | 7.3 | 0.2
O=C1C(=O)N(Cc2ccco2)C(c2cccc(Cl)c2)/C1=C(\O)c1ccc2c(c1)OCCO2 (stereo not given) | -6.1 | 0.5 | -2.6 | 12.5 | -2.1 | 5.2 | 0.4
CCOc1ccc(Nc2ccc3nonc3c2[N+](=O)[O-])cc1 | -0.4 | 1.1 | 56.5 | + | 6.0 | 6.4 | i | HeLa 24h tox=17.4
